Here are results for 24 compounds from PubChem BioAssay AID504850 (National Center for Advancing Translational Sciences (NCATS), 2011).

About 1,200 (52%) of roughly 2,300 compounds were called active. Another 34% or so got no clear call; they are omitted. Calls come from the whole dose curve; as a rule, active = well fitted inhibition curve with a large enough effect; inconclusive = small, poorly fitted or top-dose-only effect, or effect the other way; inactive = no such curve, though single readings can be large or run the other way. So high a share suggests a set chosen from earlier hits. This is one part of the list.
% is set by controls: 0 for no effect and ±100 for the full control effect; potency is the fitted concentration of half-maximal effect.

This assay in a line: Confirmation screen for delayed death inhibitors of the malarial parasite plastid, 48 hour incubation. Note: nearly all actives have a fitted effect of over 65% in size. Conditions: P. falciparum-infected erythrocytes, luciferase growth; series mostly up to 28.7 µM; activity change, negative = inhibition: at the top concentration. Summed up: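 Erythrocytes infected with luciferase-expressing P. falciparum (2% hematocrit, 0.1% parasitemia) incubated with compounds 48 hours at 37 C, 5% CO2, in RPMI/Albumax. Growth inhibition scored as reduced luminescence after detection reagent.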
As for `COc1ccc(Cn2c(-c3ccc(Br)cc3)c[n+]3ccccc23)cc1`, the Potency is 1.26 µM (active). `COc1ccc(CC(=O)NNC(=O)CN(C)S(=O)(=O)c2ccc(Cl)cc2)cc1OC`: the “activity change, negative = inhibition” value was -28.2% (inactive).

`Cc1onc(-c2c(Cl)cccc2Cl)c1C(=O)Nc1nc(C(C)(C)C)cs1`: the Potency is 11.2 µM (active). On to `CCN(CC)c1ccc(/C=C/c2cccc[n+]2C)c(OC)c1`, for which the Potency was 1.12 µM (active). The same measure, in the same setting: then `O=C(Nc1ccc(N2CCN(C(=O)c3ccccc3)CC2)cc1)c1ccc([N+](=O)[O-])o1`, with 5.01 µM (active); and `CC(C)(C)OC(=O)CNC(=O)c1[nH]cnc1C(=O)NC1CCN(C(=O)OC(C)(C)C)CC1`, with 14.1 µM (active); and `CCOC(=O)c1c(NC(=O)c2c(-c3ccccc3)noc2C)sc(C)c1-c1ccccc1`, with 6.31 µM (active). With `O=C1c2cc([N+](=O)[O-])cc3cc([N+](=O)[O-])cc(c23)C(=O)N1c1ccccn1`, the Potency was 14.1 µM (active).

In the case of `Cc1cc(F)ccc1S(=O)(=O)Nc1ccccc1C(=O)Nc1ccccc1-c1nc2ccccc2[nH]1`, the Potency is 5.62 µM (active).

In the case of `CSc1ccc(/C=C/C(=O)c2ccc(NC(=O)C(C)C)cc2)cc1`, the Potency was 15.8 µM (active). Regarding `Nc1nnnn1/N=C/C(Br)=C/c1ccccc1`, the Potency was 12.6 µM (active). `Cn1cc([N+](=O)[O-])c(C(=O)Nc2ccn(C34CC5CC(CC(C5)C3)C4)n2)n1`: the “activity change, negative = inhibition” value is -7.7% (inactive).

For the compound `Cc1c(C(=O)N2CCN(c3ccc([N+](=O)[O-])cc3)CC2)sc2ncn(CC(=O)N3CCOCC3)c(=O)c12`, the Potency is 12.6 µM (active). Same read-out and setting: in the case of `CC(=O)N1CCc2cc(S(=O)(=O)NCCC(=O)N3CCN(c4ccccn4)CC3)ccc21` it was 11.2 µM (active); in that of `CC(C)(C)c1cc(C(=O)NNc2cccc(Cl)c2)n(Cc2ccccc2)n1`, 12.6 µM (active). Turning to `O=[N+]([O-])c1ccc(C[n+]2cccc3c4ccccc4ccc32)cc1`, the Potency was 0.398 µM (active). On the same count and under the same terms, then `Cn1nc(CC(=O)Nc2ncc(Br)s2)c2ccccc2c1=O`, with 11.2 µM (active); and `COc1ccc(C(=O)NCC(=O)N/N=C/c2ccc([N+](=O)[O-])s2)cc1OC`, with 11.2 µM (active); and `Cc1ccc(Oc2nc3ccccn3c(=O)c2/C=C(\C#N)C(=O)NC2CCS(=O)(=O)C2)c(C)c1` (centres undefined), with 12.6 µM (active).

For the compound `Cc1ccc(-c2cc(=O)c3ccc(F)cc3[nH]2)cc1`, the Potency was 5.01 µM (active).

Turning to `COc1ccc(CNC(=O)c2cc(S(=O)(=O)N3CCOCC3)cn2C)cc1`, the “activity change, negative = inhibition” value was -18.3% (inactive). In the case of `O=C(Cn1ncc2c3ccccc3n(Cc3cccc(Cl)c3)c2c1=O)NCc1ccccn1`, the Potency was 14.1 µM (active). On the same count and under the same terms, in the case of `COc1cc(CN2CCN(S(=O)(=O)c3ccccc3)CC2)cc(OC)c1OC` it was 3.16 µM (active); in that of `Cc1cccc(-n2ccc(=O)c(C(=O)Nc3ccc(S(=O)(=O)N4CCOCC4)cc3)n2)c1`, 11.2 µM (active).
